Only some compounds are listed: those with a hit (about 3.6% of all), similar ones and a draw of the others.
GCN5L2 inh-1: qHTS Assay for Inhibitors of GCN5L2; Histone acetyltransferase KAT2A (Homo sapiens), Q92830; 0.21% of 390,000 active; GCN5L2 HAT assay, ThioGlo1 CoA-SH fluorescence; Potency, µM (highest dose often 58.9 µM), usual class: inhibitors
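Titration-based screen in which CoA formation is detected via maleimide probe ThioGlo1 (50uM) turning fluorescent on thiol reaction; substrates H3(1-25) 75uM and acetyl-CoA 70uM, GCN5L2 20nM, 20 min incubation at room temperature.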
PLK1 PBD block: qHTS for Inhibitors of PLK1-PDB (polo-like kinase 1 - polo-box domain): Primary Screen | Serine/threonine-protein kinase PLK1 (Homo sapiens), P53350 | Plk1 PBD binding of FITC phosphopeptide, fluorescence polarization | Potency, µM, most hits filed as inhibitors | 2.8% of 360,000 active | AID 720504, 2013; note: series mostly up to about 57 µM; nearly all actives have a fitted effect of over 65% in size
Rango-impB inh: qHTS Assay for Inhibitors of Rango (Ran-regulated importin-beta cargo) - Importin beta complex formation. Rango CFP/YFP FRET sensor + importin beta, 45 min. 0.031% of 340,000 active. Potency, µM (series often up to 92.2 µM). Importin subunit beta-1 (Homo sapiens), Q14974; calls by dose curve; note: nearly all actives have a fitted effect of over 15% in size
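FRET biosensor (snurportin 1 IBB flanked by EYFP and cerulean), 50 nM, with compound 5 min, then 0.125 microM importin beta in PBS, 1 mM DTT, 0.02% Tween-20, 0.1% BSA. CFP/YFP ratio read after 45 min at room temperature; pre-read flags interference.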
PI5P4Ka inh: qHTS for Inhibitors of phosphatidylinositol 5-phosphate 4-kinase (PI5P4K). Phosphatidylinositol 5-phosphate 4-kinase type-2 alpha (Homo sapiens), P48426. PI5P4Kalpha enzyme, ADP-Glo luminescence, 60 min; active compounds read low. max response, %. 1.2% of 330,000 active; active = max response of -50% or lower; inconclusive = between -30% and -50%; inactive = -30% or higher; note: value at the top dose of about 77 µM
Target sequence (P48426 whole entry, looked up): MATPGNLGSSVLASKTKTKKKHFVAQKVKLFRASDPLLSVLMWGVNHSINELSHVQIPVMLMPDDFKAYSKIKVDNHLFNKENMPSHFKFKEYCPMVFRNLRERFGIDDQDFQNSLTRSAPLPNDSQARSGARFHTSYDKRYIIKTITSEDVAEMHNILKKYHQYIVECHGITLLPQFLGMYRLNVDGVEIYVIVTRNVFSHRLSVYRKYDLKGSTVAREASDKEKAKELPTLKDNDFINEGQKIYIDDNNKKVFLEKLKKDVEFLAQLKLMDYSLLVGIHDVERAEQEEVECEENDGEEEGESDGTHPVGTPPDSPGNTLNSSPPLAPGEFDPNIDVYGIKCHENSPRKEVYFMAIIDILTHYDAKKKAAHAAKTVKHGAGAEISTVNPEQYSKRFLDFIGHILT
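Human PI5P4Kalpha with substrate in 0.038 M HEPES pH 7.4, 0.28 mM EGTA, 0.1% CHAPS, 5% DMSO; reaction started with 5 microM ATP (final), 60 min at room temperature. ADP formed read by ADP-Glo luminescence.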
VDR inh: Inhibitors of the vitamin D receptor (VDR): qHTS; Vitamin D3 receptor (Homo sapiens), P11473; VDR-SRC2-3 peptide fluorescence polarization, 2 h; Potency, µM, most hits filed as inhibitors; 0.93% of 400,000 active; AID 504847, 2011
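Measured by FP: displacement of SRC2-3 coactivator peptide from VDR by library compounds, following a two-hour ambient incubation.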
Rango dissoc inh: qHTS Assay for Inhibitors of RanGTP induced Rango (Ran-regulated importin-beta cargo) - Importin beta complex dissociation; AID 540253, 2011; Potency, µM (titrated, usually from 46.1 µM); Snurportin-1 (Homo sapiens) + GTP-binding nuclear protein Ran (Homo sapiens) + Importin …; Biochemical FRET Rango-importin beta, RanGTP-induced dissociation; 0.071% of 340,000 active; calls by dose curve; note: nearly all actives have a fitted effect of over 45% in size
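FRET read at 45 min, room temperature: inhibitors block the CFP/YFP signal rise when RanGTP (0.6 uM Ran, 2 mM GTP, 0.2 uM RCC1) frees Rango (0.1 uM) from importin beta (0.25 uM). Pre-read after 5 min compound exposure flags interference.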
GCN5L2 inh-2: qHTS Assay for Inhibitors of GCN5L2: Hit confirmation; shares compounds with GCN5L2 inh-1; GCN5L2 HAT, ThioGlo1 CoA fluorescence, 20 min; Potency, µM, actives largely listed as inhibitors; 70% of 140 active; AID 588347, 2011
VDR inh confirm: qHTS for Inhibitors of the vitamin D receptor (VDR): Hit Validation in Primary Screen | shares compounds with VDR inh | VDR-coactivator inhibition assay, qHTS confirmation | Potency, µM, usual class: inhibitors | 89% of 840 active | AID 602199, 2012
VDR FP fluor: qHTS for Inhibitors of the vitamin D receptor (VDR): Hit Validation using a Fluorescein Assay | Potency, µM (series often up to 57.1 µM), usual class: inhibitors | VDR-coactivator binding, fluorescein fluorescence polarization | 48% of 840 active | shares compounds with VDR inh
VDR bla reporter: qHTS for Inhibitors of the vitamin D receptor (VDR): Hit Validation using a Beta-Lactamase Assay. VDR beta-lactamase reporter cells, FRET ratio; cells co-treated with VDR agonist LG190178. shares compounds with VDR inh. 23% of 840 active. AID 602202, 2012. Potency, µM (doses to about 46.1 µM), hits mostly inhibitors
VDR viability: qHTS for Inhibitors of the vitamin D receptor (VDR): Hit Validation using a Cytotoxicity Assay. Potency, µM (series often up to 48.3 µM), hits mostly cytotoxic. 18% of 840 active. shares compounds with VDR inh. cytotoxicity counter-screen, cell viability, qHTS; note: nearly all actives have a fitted effect of over 75% in size
ADP-Glo interf: qHTS for Inhibitors of PI5P4K: ADP-Glo counter assay | ADP-Glo detection counter-screen, luciferase luminescence, no enzyme | shares compounds with PI5P4Ka inh | Potency, µM (titrated, usually from 76.9 µM), actives largely listed as inhibitors | 1,100 tested, under 10 active
TbPYK inh: qHTS of Trypanosoma Brucei Inhibitors: Confirmatory Assay for Cherry-picked Compounds; shares compounds with PLK1 PBD block; recombinant TbPYK, Kinase-Glo ATP luminescence; Potency, µM (top dose mostly 76.9 µM), actives largely listed as inhibitors; 67% of 890 active; note: nearly all actives have a fitted effect of over 70% in size
TbPYK orthogonal: qHTS of Trypanosoma Brucei Inhibitors: Orthogonal Assay for Cherry-picked Compounds. shares compounds with PLK1 PBD block. AID 720584, 2013. 62% of 890 active. Potency, µM (series often up to 76.9 µM), most hits filed as inhibitors. recombinant TbPYK, ADP-Glo luminescence, 60 min; note: nearly all actives have a fitted effect of over 75% in size
Hits are given with their value; – = inactive; ? = inconclusive; · = no result given. Unless noted, calls come from the whole dose curve; as a rule, active = well fitted curve in the direction sought with a large enough effect; inconclusive = small, poorly fitted or top-dose-only effect, or another doubt; inactive = no such curve, though single readings can be large; an effect the other way counts as inactive or inconclusive.

SMILES | GCN5L2 inh-1 | PLK1 PBD block | Rango-impB inh | PI5P4Ka inh | VDR inh | Rango dissoc inh | GCN5L2 inh-2 | VDR inh confirm | VDR FP fluor | VDR bla reporter | VDR viability | others
O=C1Nc2cc(Cl)ccc2Nc2cscc21 | · | · | – | · | ? | – | · | · | · | · | · | ADP-Glo interf=–
O=C1CCC(C(=O)Nc2cccc(S(=O)(=O)Nc3ccccc3F)c2)=NN1 | ? | 2.38µM | – | – | 25.1µM | – | 11.5 | ? | ? | – | – | TbPYK inh=6.31µM;TbPYK orthogonal=6.31µM
Cc1c2cnn(CC(=O)Nc3c(F)c(F)cc(F)c3F)c(=O)c2c(C)n1Cc1ccccc1F | 12.6µM | ? | – | -56.3 | – | – | 20.4 | · | · | · | · | ADP-Glo interf=–
O=C(Nc1ccccc1-c1nc2ccccc2s1)c1ccc(F)cc1 | – | · | · | · | – | · | · | · | · | · | ·
ClC(Cl)(c1nnnn1-c1ccccc1)c1nnnn1-c1ccccc1 | 22.4µM | 1.89µM | – | ? | 3.55µM | – | 8.13 | 3.36 | ? | ? | 16.4µM
CC(NC(=O)c1sc2cc([N+](=O)[O-])ccc2c1Cl)C(C)(C)C (stereo not drawn) | ? | 1.19µM | – | -51.7 | ? | – | 3.63 | 5.62 | 3.16µM | – | – | ADP-Glo interf=–;TbPYK inh=3.98µM;TbPYK orthogonal=11.2µM
CCc1cccc(C)c1Nc1c(-c2ccc(SC)cc2)nc2sccn12 | – | · | · | · | – | · | · | · | · | · | ·
CCOC(=O)c1cccc(NC(=O)CSc2ncc3c(n2)-c2ccc(Cl)cc2N(Cc2ccccc2)S3(=O)=O)c1 | – | · | · | · | – | · | · | · | · | · | ·
CCCCC/C=C\C[C@@H](O)/C=C/C=C\CCC(=O)O | · | · | · | · | – | · | · | · | · | · | ·
CCOC(=O)CSc1nc2ccc(NC(=O)CSc3nnnn3Cc3ccccc3)cc2s1 | – | – | ? | – | – | – | · | · | · | · | · | ADP-Glo interf=–
